Laboratory results as given in ChEMBL document CHEMBL1961873, “Compounds: GSK PKIS; Assays: Nanosyn kinase panel” (2012).

How the values were obtained:
[1] = molecular target: Sphingosine kinase 1 (Homo sapiens) (UniProt Q9NYA1); settings: at 1 µM;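 further: mean SPHK1 inhibition value reported from the GSK PKIS kinase panel screen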
[2] = molecular target: T1, Sphingosine kinase 2 (Homo sapiens) (UniProt Q9NRA0); settings: at 0.1 µM
T1 sequence (whole entry): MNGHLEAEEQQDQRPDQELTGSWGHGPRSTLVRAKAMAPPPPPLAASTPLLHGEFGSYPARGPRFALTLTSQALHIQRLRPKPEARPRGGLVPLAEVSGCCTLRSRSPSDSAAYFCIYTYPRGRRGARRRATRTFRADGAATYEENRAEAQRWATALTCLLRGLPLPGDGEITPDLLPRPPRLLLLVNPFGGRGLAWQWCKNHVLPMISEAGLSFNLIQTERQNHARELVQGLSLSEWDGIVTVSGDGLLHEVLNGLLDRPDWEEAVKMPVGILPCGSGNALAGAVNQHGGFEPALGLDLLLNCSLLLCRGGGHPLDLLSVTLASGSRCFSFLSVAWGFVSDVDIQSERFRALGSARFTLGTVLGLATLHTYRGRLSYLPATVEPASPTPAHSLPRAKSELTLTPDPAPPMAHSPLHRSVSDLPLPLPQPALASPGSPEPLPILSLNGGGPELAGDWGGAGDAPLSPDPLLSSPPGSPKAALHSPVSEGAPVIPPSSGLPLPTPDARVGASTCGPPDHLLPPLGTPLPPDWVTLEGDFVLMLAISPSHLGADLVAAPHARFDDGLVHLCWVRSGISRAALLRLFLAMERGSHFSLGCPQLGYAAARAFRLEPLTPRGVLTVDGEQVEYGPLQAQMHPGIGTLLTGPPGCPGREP

[3] = molecular target: T1, Sphingosine kinase 2 (Homo sapiens); settings: at 1 µM
[4] = molecular target: Casein kinase II subunit alpha (Homo sapiens) (UniProt P68400); settings: at 0.1 µM
[5] = molecular target: Casein kinase II subunit alpha (Homo sapiens) (UniProt P68400); settings: at 1 µM
[6] = molecular target: T2, Inhibitor of nuclear factor kappa-B kinase subunit alpha (Homo sapiens) (UniProt O15111); settings: at 0.1 µM
T2 sequence (whole entry): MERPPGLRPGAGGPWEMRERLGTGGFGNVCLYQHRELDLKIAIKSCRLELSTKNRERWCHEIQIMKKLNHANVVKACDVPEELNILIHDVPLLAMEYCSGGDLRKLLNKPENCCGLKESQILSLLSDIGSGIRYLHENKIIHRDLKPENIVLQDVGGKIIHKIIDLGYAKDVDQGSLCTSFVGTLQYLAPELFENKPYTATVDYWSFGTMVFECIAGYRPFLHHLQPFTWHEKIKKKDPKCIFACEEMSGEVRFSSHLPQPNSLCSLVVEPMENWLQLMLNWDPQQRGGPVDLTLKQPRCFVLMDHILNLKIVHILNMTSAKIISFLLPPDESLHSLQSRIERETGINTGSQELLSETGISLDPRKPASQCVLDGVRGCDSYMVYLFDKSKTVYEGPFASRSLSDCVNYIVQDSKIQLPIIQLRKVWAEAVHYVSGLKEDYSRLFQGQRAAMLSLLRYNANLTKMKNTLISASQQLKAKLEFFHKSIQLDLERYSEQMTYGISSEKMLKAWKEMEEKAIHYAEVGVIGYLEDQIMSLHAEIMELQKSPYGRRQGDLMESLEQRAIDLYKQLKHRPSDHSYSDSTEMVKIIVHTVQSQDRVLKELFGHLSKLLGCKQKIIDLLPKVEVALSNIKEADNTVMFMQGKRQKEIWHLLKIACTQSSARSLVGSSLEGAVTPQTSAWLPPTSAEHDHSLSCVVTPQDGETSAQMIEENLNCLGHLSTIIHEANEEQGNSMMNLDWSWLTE

[7] = molecular target: T2, Inhibitor of nuclear factor kappa-B kinase subunit alpha (Homo sapiens); settings: at 1 µM
[8] = molecular target: T3, Inhibitor of nuclear factor kappa-B kinase subunit beta (Homo sapiens) (UniProt O14920); settings: at 0.1 µM
T3 sequence (whole entry): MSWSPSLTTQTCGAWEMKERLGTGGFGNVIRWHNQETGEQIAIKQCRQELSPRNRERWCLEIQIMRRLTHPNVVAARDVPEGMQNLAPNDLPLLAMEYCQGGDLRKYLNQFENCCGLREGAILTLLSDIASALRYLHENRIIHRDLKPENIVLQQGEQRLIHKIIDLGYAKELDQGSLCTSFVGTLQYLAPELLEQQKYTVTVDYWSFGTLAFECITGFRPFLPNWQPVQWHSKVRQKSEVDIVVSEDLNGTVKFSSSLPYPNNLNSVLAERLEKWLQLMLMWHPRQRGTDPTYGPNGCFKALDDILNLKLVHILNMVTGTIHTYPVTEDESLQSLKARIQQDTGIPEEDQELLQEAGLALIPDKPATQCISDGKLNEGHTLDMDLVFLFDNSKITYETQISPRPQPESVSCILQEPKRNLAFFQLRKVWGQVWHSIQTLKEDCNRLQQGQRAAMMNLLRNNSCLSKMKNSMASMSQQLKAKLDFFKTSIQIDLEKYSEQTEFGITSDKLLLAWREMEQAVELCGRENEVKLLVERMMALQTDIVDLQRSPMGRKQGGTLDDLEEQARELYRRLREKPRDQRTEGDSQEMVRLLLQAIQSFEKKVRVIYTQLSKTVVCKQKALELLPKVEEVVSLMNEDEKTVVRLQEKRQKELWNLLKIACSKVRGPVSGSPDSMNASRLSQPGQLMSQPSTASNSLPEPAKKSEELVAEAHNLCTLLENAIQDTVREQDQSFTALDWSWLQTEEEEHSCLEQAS

[9] = molecular target: T3, Inhibitor of nuclear factor kappa-B kinase subunit beta (Homo sapiens); settings: at 1 µM
[10] = molecular target: T4, Inhibitor of nuclear factor kappa-B kinase subunit epsilon (Homo sapiens) (UniProt Q14164); settings: at 0.1 µM
T4 sequence (whole entry): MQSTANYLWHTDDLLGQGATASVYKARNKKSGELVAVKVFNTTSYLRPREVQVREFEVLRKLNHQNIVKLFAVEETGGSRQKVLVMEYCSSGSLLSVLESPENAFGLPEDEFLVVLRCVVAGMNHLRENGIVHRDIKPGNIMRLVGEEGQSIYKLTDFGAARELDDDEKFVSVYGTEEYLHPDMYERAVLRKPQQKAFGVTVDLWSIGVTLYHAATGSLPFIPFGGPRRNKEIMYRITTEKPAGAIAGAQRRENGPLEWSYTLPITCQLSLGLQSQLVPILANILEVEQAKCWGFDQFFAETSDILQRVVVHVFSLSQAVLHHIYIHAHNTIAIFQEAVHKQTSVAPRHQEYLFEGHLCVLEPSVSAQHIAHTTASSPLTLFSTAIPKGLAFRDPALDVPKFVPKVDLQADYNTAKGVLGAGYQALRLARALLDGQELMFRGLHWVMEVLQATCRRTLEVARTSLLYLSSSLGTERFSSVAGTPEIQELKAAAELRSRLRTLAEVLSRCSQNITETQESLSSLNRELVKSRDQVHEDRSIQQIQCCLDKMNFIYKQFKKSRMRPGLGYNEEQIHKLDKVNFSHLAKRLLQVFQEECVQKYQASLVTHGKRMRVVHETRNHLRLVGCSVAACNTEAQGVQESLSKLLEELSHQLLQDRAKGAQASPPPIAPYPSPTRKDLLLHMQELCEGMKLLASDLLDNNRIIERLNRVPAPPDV

[11] = molecular target: T4, Inhibitor of nuclear factor kappa-B kinase subunit epsilon (Homo sapiens); settings: at 1 µM
[12] = molecular target: T5, Serine/threonine-protein kinase Nek1 (Homo sapiens) (UniProt Q96PY6); settings: at 0.1 µM
T5 sequence (whole entry): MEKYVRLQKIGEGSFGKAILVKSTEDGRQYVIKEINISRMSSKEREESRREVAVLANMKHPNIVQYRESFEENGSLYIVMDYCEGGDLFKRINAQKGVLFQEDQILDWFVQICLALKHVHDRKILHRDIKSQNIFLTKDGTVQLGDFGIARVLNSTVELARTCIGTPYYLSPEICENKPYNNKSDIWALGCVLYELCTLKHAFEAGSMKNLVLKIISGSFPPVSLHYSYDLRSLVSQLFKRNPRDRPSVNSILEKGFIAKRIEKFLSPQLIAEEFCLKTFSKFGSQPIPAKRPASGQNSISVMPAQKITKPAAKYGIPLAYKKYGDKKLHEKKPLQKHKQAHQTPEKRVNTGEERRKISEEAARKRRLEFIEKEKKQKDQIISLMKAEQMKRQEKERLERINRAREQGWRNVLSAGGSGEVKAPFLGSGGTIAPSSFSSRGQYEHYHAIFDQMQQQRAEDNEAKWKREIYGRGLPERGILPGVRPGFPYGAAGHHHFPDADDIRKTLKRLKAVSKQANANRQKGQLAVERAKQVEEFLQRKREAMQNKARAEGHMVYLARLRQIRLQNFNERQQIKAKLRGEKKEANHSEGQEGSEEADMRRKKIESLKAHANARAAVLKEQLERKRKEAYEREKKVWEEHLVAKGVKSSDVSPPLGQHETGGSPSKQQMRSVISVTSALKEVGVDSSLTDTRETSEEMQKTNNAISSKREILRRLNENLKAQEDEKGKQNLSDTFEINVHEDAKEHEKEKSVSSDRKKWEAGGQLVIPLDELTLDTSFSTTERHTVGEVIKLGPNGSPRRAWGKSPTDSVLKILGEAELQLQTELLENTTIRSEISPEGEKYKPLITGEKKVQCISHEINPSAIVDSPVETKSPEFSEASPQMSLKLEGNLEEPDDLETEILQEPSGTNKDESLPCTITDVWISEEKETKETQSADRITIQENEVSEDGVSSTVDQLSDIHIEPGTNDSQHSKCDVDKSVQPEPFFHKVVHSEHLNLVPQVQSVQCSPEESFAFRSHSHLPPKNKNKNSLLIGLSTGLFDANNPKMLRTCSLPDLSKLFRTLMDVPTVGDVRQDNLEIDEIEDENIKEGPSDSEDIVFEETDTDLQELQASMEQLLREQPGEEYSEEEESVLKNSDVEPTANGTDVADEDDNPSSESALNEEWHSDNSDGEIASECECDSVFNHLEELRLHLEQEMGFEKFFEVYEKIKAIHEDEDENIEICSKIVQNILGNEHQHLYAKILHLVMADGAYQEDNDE

[13] = molecular target: T5, Serine/threonine-protein kinase Nek1 (Homo sapiens); settings: at 1 µM
[14] = molecular target: T6, Serine/threonine-protein kinase Nek2 (Homo sapiens) (UniProt P51955); settings: at 0.1 µM
T6 sequence (whole entry): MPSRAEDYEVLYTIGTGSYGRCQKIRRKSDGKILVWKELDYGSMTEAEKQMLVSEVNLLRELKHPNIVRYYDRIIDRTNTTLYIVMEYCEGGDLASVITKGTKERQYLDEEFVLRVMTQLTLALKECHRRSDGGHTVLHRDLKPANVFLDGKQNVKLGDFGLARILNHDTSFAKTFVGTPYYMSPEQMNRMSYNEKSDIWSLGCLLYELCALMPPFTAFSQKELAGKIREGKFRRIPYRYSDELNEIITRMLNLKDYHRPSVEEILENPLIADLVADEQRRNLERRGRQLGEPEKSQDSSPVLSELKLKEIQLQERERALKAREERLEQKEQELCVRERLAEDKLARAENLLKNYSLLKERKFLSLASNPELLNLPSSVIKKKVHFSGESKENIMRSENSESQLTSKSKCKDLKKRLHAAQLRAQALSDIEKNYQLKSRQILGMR

[15] = molecular target: T6, Serine/threonine-protein kinase Nek2 (Homo sapiens); settings: at 1 µM
[16] = molecular target: Serine/threonine-protein kinase Nek6 (Homo sapiens) (UniProt Q9HC98); settings: at 0.1 µM
[17] = molecular target: Serine/threonine-protein kinase Nek6 (Homo sapiens) (UniProt Q9HC98); settings: at 1 µM
[18] = molecular target: Serine/threonine-protein kinase Nek7 (Homo sapiens) (UniProt Q8TDX7); settings: at 0.1 µM
[19] = molecular target: Serine/threonine-protein kinase Nek7 (Homo sapiens) (UniProt Q8TDX7); settings: at 1 µM
[20] = molecular target: T7, Serine/threonine-protein kinase Nek9 (Homo sapiens) (UniProt Q8TD19); settings: at 0.1 µM;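 further: reported value is the mean percent inhibition of NEK9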
T7 sequence (whole entry): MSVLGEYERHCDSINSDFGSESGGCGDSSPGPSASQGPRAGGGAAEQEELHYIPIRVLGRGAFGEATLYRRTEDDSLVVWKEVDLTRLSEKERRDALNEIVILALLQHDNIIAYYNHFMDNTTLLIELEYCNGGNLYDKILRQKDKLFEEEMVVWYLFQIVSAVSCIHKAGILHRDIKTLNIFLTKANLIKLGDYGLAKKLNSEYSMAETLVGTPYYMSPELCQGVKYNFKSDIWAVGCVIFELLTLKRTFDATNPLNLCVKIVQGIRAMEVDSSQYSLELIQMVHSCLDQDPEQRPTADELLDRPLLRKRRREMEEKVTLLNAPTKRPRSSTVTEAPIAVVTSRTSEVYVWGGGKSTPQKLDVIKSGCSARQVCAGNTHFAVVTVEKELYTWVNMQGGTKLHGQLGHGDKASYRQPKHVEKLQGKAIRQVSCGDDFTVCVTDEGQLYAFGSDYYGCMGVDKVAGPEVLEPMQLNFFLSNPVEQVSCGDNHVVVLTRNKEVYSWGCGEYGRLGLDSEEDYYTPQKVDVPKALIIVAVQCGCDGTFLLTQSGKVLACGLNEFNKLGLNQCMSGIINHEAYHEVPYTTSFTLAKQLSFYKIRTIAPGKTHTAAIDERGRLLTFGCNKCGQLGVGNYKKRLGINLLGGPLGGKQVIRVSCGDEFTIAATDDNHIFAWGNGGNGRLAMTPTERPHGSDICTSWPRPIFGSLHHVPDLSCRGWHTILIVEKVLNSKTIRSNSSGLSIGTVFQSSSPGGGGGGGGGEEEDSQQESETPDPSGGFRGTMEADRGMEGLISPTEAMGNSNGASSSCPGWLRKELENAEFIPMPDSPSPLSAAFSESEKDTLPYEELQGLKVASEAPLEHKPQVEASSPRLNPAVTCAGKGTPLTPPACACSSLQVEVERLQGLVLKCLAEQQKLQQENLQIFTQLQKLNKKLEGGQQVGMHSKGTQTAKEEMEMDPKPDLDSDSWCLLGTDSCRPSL

Serine/threonine-protein kinase Nek7 (Homo sapiens), sequence (Q8TDX7 whole entry, looked up): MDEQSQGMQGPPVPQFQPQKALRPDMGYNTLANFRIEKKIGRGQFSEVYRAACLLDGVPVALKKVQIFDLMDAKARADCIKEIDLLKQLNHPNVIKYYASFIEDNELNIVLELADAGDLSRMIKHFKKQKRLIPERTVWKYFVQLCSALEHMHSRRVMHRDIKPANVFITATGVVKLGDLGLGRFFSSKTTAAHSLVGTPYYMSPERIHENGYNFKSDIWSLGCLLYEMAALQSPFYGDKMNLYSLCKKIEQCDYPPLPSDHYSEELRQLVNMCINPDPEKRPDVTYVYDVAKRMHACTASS
Serine/threonine-protein kinase Nek6 (Homo sapiens), sequence (Q9HC98 whole entry): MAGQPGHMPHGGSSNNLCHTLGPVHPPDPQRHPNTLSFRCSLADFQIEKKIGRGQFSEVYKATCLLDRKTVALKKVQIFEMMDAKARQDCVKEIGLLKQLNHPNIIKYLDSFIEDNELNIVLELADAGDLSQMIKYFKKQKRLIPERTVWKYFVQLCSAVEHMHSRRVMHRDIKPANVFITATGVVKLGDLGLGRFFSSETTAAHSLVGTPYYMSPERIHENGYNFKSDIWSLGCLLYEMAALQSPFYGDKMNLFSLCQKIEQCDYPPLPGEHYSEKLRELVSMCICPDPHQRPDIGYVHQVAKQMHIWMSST
Casein kinase II subunit alpha (Homo sapiens), sequence (P68400 whole entry, looked up): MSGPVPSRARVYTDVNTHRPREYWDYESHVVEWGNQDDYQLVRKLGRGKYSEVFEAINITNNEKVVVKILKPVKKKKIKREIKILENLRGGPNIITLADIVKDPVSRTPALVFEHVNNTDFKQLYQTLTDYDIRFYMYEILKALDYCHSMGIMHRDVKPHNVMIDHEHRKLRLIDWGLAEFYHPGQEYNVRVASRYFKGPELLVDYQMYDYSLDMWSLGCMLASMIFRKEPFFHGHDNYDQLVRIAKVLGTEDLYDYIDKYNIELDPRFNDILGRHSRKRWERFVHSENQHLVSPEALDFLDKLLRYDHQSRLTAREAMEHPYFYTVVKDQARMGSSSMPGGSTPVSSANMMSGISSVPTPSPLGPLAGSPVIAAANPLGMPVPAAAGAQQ
Sphingosine kinase 1 (Homo sapiens), sequence (Q9NYA1 whole entry): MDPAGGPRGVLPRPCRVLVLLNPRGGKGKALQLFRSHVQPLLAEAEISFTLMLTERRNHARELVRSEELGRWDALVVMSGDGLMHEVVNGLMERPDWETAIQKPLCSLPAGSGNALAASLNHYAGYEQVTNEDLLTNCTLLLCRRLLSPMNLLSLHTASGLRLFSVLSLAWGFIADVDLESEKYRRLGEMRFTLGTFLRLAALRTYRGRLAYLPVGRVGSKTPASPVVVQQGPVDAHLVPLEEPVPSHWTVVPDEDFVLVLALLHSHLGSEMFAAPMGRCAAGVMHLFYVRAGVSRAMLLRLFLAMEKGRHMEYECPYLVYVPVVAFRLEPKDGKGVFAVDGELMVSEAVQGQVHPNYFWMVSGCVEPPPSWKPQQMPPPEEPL

SMILES: CN1CCN(CCCNc2nc3ccc(Oc4ccc(NC(=O)Nc5cc(C(F)(F)F)ccc5F)cc4)cc3[nH]2)CC1
- inhibition [1]: -1.27%
- inhibition [2]: -0.2%
- inhibition [3]: -0.28%
- inhibition [4]: -2.06%
- inhibition [5]: -5.31%
- inhibition [6]: 3.44%
- inhibition [7]: -6.02%
- inhibition [8]: 0.21%
- inhibition [9]: -0.85%
- inhibition [10]: -0.49%
- inhibition [11]: -0.63%
- inhibition [12]: 1.41%
- inhibition [13]: 0.88%
- inhibition [14]: 0.71%
- inhibition [15]: 0.01%
- inhibition [16]: 3.67%
- inhibition [17]: -2.03%
- inhibition [18]: 3.61%
- inhibition [19]: 0.94%
- inhibition [20]: 2.54%
